From PubChem BioAssay (NCI)
Compounds without any hit were thinned out: in the full panel of roughly 79,000, 15% have a hit. Unmarked numbers belong to inactive results. Calls of active or inactive are those of the source. Rule as the data show it: active = growth inhibition above about 70%; inactive = the rest.

Assays:
[1] = NCI Yeast Anticancer Drug Screen. Data for the rad50 strain (AID 155);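 also: 0% = growth of vehicle-only cultures of the same strain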; conditions: S. cerevisiae rad50 strain growth inhibition, stronger effect = higher value
How it was run: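 Compounds were tested on a yeast strain with an engineered DNA damage repair alteration; the reported value is growth inhibition normalised to vehicle treatment.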

[2] = NCI Yeast Anticancer Drug Screen. Data for the mec2-1 strain (AID 157); conditions: S. cerevisiae mec2-1 strain, stronger effect = higher value
How it was run: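 Yeast mec2-1 mutant treated with compound. Readout: growth inhibition vs vehicle controls.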

[3] = NCI Yeast Anticancer Drug Screen. Data for the sgs1 mgt1 strain (AID 161);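 also: 0% = growth of cultures given vehicle only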; conditions: S. cerevisiae sgs1 mgt1 strain, stronger effect = higher value
How it was run: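 Genetically altered yeast, compound exposure, growth inhibition relative to vehicle.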

[4] = NCI Yeast Anticancer Drug Screen. Data for the cln2 rad14 strain (AID 165);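 also: 0% = growth equal to vehicle treated cultures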; conditions: S. cerevisiae cln2 rad14 strain, stronger effect = higher value
How it was run: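 cln2 rad14 yeast strain; compound exposure; growth inhibition read vs vehicle controls.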

[5] = NCI Yeast Anticancer Drug Screen. Data for the bub3 strain (AID 167); conditions: S. cerevisiae bub3 mutant strain, stronger effect = higher value
How it was run: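 Growth of a checkpoint-deficient yeast mutant is measured after compound exposure. Values represent inhibition relative to vehicle.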

[6] = NCI Yeast Anticancer Drug Screen. Data for the mlh1 rad18 strain (AID 175); conditions: S. cerevisiae mlh1 rad18 strain growth inhibition, stronger effect = higher value
How it was run: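 Yeast w/ defined DNA-repair lesions; compound exposure; growth vs vehicle controls → % inhibition.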

[7] = at 5.0 µM (retest, dose inferred, filed as 0.5)
[8] = at 50.0 µM (retest, dose inferred, filed as 5.0)

Structure (SMILES) | growth inhibition [1, 7] | growth inhibition [1, 8] | growth inhibition ([1]; at 50.0 µM) | growth inhibition [2, 7] | growth inhibition [2, 8] | growth inhibition ([2]; at 50.0 µM) | growth inhibition [3, 7] | growth inhibition [3, 8] | growth inhibition ([3]; at 50.0 µM) | growth inhibition [4, 7] | growth inhibition [4, 8] | growth inhibition ([4]; at 50.0 µM) | growth inhibition [5, 7] | growth inhibition [5, 8] | growth inhibition ([5]; at 50.0 µM) | growth inhibition [6, 7] | growth inhibition [6, 8] | growth inhibition ([6]; at 50.0 µM)
O=C(O)c1ccc2c(O)c3ccccc3c(O)c2c1 | 3% | 72% (active) | 99.6% (active) | 1% | 41% | 99.5% (active) | 3% | 52% | 99.6% (active) | 4% | 50% | 93.5% (active) | 21% | 57% | 99.5% (active) | 5% | 65% | 99.2% (active)
CCCC(C)NCCCCCNc1cc(OC)cc2cccnc12 (configuration not stated) | 3% | 60% | 78.8% (active) | 2% | 22% | 48.5% | 25% | 62% | 71.6% (active) | 14% | 40% | 42% | 19% | 61% | 82.2% (active) | -19% | 11% | 76.5% (active)
COC(=O)CC1SC(=S)N(Cc2ccc(Cl)cc2)C1=O (configuration not stated) | -6% | 80% (active) | 98.1% (active) | -8% | 61% | 92.5% (active) | 2% | 93% (active) | 98.5% (active) | -59% | 28% | 55.6% | -15% | 81% (active) | 87.5% (active) | -25% | 88% (active) | 98% (active)
C=CCNC(=S)N/N=C(\CCC)c1ccccn1 | 98% (active) | 95% (active) | 99.3% (active) | 99% (active) | 96% (active) | 99.6% (active) | 99% (active) | 96% (active) | 99.6% (active) | 96% (active) | 93% (active) | 99.2% (active) | 98% (active) | 95% (active) | 99.5% (active) | 99% (active) | 95% (active) | 47.9%
Cc1ccc(C2=Nc3c(c(C)nn3-c3ccccc3)N=C(C(=O)O)C2)cc1 | 1% | 78% (active) | 76.2% (active) | -23% | 87% (active) | 82.9% (active) | -3% | 62% | 88.4% (active) | -4% | 92% (active) | 87.5% (active) | 2% | 89% (active) | 83.4% (active) | -12% | 86% (active) | 59.3%
C[CH2][Sn]([CH2]C)([O]C(=O)c1ccccc1OC)[O][Sn]([CH2]C)([CH2]C)[O]C(=O)c1ccccc1OC | 36% | 78% (active) | 51.6% | 35% | 87% (active) | 41% | 33% | 83% (active) | 42.2% | 20% | 62% | 20.8% | 35% | 94% (active) | 32.1% | 38% | 84% (active) | 72.8% (active)
C=C1CC(Cn2cc(Br)c(=O)[nH]c2=O)(c2ccc(Br)cc2)OC1=O (configuration not stated) | 14% | 98% (active) | 97.8% (active) | 30% | 98% (active) | 98.7% (active) | 29% | 98% (active) | 97.8% (active) | 19% | 90% (active) | 97.2% (active) | 4% | 97% (active) | 97.2% (active) | 40% | 99% (active) | 98.7% (active)
Cc1c(CCCl)c(N=[N+]=[N-])n2c(nc3ccccc32)c1C#N | 31% | 46% | 83.8% (active) | 27% | 45% | 71.2% (active) | 23% | 51% | 56.6% | 20% | 34% | 63.4% | 23% | 57% | 78.2% (active) | 28% | 48% | 56.5%
CC(=O)O[C@@H]1[C@@H](O)[C@H]2O[C@@H]3C=C(C)CC[C@]3(CO)[C@]1(C)[C@@]21CO1 | 34% | 93% (active) | -11.2% | 28% | 96% (active) | -22.9% | 33% | 95% (active) | 5.35% | 52% | 98% (active) | -11.7% | 13% | 98% (active) | 9.3% | 33% | 95% (active) | 91.8% (active)
COc1nc(N)c(N=O)c(OCc2ccccc2)n1 | 83% (active) | 97% (active) | 89% (active) | 99% (active) | 98% (active) | 92.6% (active) | 62% | 57% | 91.4% (active) | 55% | 98% (active) | 89.8% (active) | 97% (active) | 98% (active) | 91.6% (active) | 99% (active) | 97% (active) | 89.3% (active)
CCCN(Cc1ccccc1)S(=O)(=O)c1ccc(C)cc1 | -4% | 95% (active) | -14.1% | -4% | 97% (active) | -3.65% | -5% | 95% (active) | 16% | -6% | 93% (active) | -19.5% | 7% | 96% (active) | 63.7% | -5% | 96% (active) | -7.75%
Nn1c2ccccc2c2ccccc21 | -106% | -52% | 35% | -44% | -53% | 11.8% | -32% | -25% | 8.1% | -54% | -77% | 12% | -72% | -80% | -6% | -78% | 6% | 75.1% (active)
COc1ccc2c(c1)O[C@H]1c3ccc(O)cc3OC[C@@H]21 | 1% | 35% | 72.7% (active) | 8% | 36% | 69.5% | -2% | 41% | 68% | 3% | 16% | 50.3% | 5% | 41% | 74.2% (active) | 1% | 53% | 84% (active)
COC1CCC(/C(C#N)=C/c2ccco2)CC1 (configuration not stated) | 17% | 22% | 61.7% | -5% | 13% | 57.3% | -5% | 26% | 78.2% (active) | 22% | 29% | -0.15% | 38% | 58% | 79.6% (active) | 8% | 49% | 57.1%
O=C(CNc1ccccc1[N+](=O)[O-])Nn1c(-c2ccccc2)nc2ccccc2c1=O | 20% | 36% | 59.1% | 2% | 33% | 38.5% | 17% | 33% | 69% | 9% | 35% | 36% | -8% | 34% | 46.7% | 10% | 48% | 75.5% (active)
O=C(/C(Cl)=N/O)c1ccccc1 | 80% (active) | 99% (active) | 98.8% (active) | 47% | 100% (active) | 99.2% (active) | 51% | 99% (active) | 49.3% | 38% | 99% (active) | 58% | 91% (active) | 99% (active) | 99% (active) | 62% | 99% (active) | 50%
O=C(/C=C/c1ccccc1Cl)c1ccc(F)cc1 | 7% | 22% | 54.2% | -12% | 20% | 70.4% (active) | -1% | -4% | 53.8% | 9% | 17% | 34% | 33% | 51% | 78.8% (active) | 8% | 47% | 29.6%
CCc1ccccc1SC(C)=O | 6% | 55% | 29.9% | 13% | 70% (active) | 62% | 3% | 42% | 44.5% | 11% | 69% | 59.9% | 7% | 77% (active) | 80.9% (active) | 1% | 60% | 65.3%
N#CC1=C(C#N)Sc2nc3cc(Cl)ccc3nc2S1 | 17% | 99% (active) | 68.7% | 24% | 99% (active) | 91.1% (active) | 30% | 98% (active) | 77.9% (active) | 25% | 99% (active) | 20.6% | 19% | 98% (active) | 41.9% | 29% | 99% (active) | 94.8% (active)
